# Results published in the supplement of paper PMC10849652.
# Of roughly 8,800 targets only a part is listed; those with a hit were picked by preference. About 0.5% of all pairs of compound and target were hits. Values without a mark were called inactive.
# What was measured:
# Assay in all cases: log2 fold change, soluble protein after heating vs DMSO (PISA); higher = thermal stabilisation; K562 lysate, 10 uM; active = over 0.2 and 3.5 SD of the protein, either way, in both replicates (recomputed)
# alvocidib = compound: CN1CC[C@H](c2c(O)cc(O)c3c(=O)cc(-c4ccccc4Cl)oc23)[C@H](O)C1 [alvocidib]
# How it was run: (§1)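 Quantification was by TMTpro 16plex LC-MS/MS with equalised channel sums, applied to the supernatant after 21,000xg for 90 min. Samples were crude K562 extract at 1 mg/mL protein in PBS pH 7.4 with 1 mM MgCl2, treated with 10 μM compound for 30 min, heated for 3 min across 48°C-58°C, pooled and brought to 0.5% NP-40 at 4°C. Values are log-two fold changes in thermal stability relative to solvent controls, from duplicates.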
# Tubastatin A = compound: CN1CCc2c(c3ccccc3n2Cc2ccc(C(=O)NO)cc2)C1 [Tubastatin A]
# How it was run: as §1
# [1] = compound: CNC(=O)C1=CC=CC=C1NC2=NC(=NC=C2Cl)NC3=C(C=C(C=C3)N4CCOCC4)OC
# How it was run: as §1
# defactinib = compound: CNC(=O)c1ccc(Nc2ncc(C(F)(F)F)c(NCc3nccnc3N(C)S(C)(=O)=O)n2)cc1 [defactinib]
# How it was run: as §1
# [2] = compound: CNc1nc(-c2ccc3c(N)n[nH]c3c2)cc(N2C[C@@H](C(=O)NC3CCCCC3)CC[C@H]2C)n1
# How it was run: as §1
# encorafenib = compound: COC(=O)N[C@@H](C)CNc1nccc(-c2cn(C(C)C)nc2-c2cc(Cl)cc(NS(C)(=O)=O)c2F)n1 [encorafenib]
# How it was run: as §1
# [3] = compound: COC(=O)[C@H](CCSC)NC(=O)C1=C(C=C(C=C1)NC[C@H](CS)N)C2=CC=CC=C2
# How it was run: as §1
# alisertib = compound: COc1cc(Nc2ncc3c(n2)-c2ccc(Cl)cc2C(c2c(F)cccc2OC)=NC3)ccc1C(=O)O [alisertib]
# How it was run: as §1
# [4] = compound: COc1cc2nc(-c3cc(F)ccc3O)nc(N[C@@H]3CNC[C@H]3C(C)(C)O)c2cc1OC
# How it was run: as §1
# gefitinib = compound: COc1cc2ncnc(Nc3ccc(F)c(Cl)c3)c2cc1OCCCN1CCOCC1 [gefitinib]
# How it was run: as §1
# Sequence of UniProt Q96NC0 (Q96NC0 whole entry, looked up): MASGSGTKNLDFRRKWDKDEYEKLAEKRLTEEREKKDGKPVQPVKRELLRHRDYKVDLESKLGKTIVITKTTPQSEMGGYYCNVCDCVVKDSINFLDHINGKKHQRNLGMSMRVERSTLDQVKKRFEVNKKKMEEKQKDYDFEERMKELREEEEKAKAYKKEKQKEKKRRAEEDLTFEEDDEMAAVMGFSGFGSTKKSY
# Sequence of UniProt Q709C8 (Q709C8 whole entry, looked up): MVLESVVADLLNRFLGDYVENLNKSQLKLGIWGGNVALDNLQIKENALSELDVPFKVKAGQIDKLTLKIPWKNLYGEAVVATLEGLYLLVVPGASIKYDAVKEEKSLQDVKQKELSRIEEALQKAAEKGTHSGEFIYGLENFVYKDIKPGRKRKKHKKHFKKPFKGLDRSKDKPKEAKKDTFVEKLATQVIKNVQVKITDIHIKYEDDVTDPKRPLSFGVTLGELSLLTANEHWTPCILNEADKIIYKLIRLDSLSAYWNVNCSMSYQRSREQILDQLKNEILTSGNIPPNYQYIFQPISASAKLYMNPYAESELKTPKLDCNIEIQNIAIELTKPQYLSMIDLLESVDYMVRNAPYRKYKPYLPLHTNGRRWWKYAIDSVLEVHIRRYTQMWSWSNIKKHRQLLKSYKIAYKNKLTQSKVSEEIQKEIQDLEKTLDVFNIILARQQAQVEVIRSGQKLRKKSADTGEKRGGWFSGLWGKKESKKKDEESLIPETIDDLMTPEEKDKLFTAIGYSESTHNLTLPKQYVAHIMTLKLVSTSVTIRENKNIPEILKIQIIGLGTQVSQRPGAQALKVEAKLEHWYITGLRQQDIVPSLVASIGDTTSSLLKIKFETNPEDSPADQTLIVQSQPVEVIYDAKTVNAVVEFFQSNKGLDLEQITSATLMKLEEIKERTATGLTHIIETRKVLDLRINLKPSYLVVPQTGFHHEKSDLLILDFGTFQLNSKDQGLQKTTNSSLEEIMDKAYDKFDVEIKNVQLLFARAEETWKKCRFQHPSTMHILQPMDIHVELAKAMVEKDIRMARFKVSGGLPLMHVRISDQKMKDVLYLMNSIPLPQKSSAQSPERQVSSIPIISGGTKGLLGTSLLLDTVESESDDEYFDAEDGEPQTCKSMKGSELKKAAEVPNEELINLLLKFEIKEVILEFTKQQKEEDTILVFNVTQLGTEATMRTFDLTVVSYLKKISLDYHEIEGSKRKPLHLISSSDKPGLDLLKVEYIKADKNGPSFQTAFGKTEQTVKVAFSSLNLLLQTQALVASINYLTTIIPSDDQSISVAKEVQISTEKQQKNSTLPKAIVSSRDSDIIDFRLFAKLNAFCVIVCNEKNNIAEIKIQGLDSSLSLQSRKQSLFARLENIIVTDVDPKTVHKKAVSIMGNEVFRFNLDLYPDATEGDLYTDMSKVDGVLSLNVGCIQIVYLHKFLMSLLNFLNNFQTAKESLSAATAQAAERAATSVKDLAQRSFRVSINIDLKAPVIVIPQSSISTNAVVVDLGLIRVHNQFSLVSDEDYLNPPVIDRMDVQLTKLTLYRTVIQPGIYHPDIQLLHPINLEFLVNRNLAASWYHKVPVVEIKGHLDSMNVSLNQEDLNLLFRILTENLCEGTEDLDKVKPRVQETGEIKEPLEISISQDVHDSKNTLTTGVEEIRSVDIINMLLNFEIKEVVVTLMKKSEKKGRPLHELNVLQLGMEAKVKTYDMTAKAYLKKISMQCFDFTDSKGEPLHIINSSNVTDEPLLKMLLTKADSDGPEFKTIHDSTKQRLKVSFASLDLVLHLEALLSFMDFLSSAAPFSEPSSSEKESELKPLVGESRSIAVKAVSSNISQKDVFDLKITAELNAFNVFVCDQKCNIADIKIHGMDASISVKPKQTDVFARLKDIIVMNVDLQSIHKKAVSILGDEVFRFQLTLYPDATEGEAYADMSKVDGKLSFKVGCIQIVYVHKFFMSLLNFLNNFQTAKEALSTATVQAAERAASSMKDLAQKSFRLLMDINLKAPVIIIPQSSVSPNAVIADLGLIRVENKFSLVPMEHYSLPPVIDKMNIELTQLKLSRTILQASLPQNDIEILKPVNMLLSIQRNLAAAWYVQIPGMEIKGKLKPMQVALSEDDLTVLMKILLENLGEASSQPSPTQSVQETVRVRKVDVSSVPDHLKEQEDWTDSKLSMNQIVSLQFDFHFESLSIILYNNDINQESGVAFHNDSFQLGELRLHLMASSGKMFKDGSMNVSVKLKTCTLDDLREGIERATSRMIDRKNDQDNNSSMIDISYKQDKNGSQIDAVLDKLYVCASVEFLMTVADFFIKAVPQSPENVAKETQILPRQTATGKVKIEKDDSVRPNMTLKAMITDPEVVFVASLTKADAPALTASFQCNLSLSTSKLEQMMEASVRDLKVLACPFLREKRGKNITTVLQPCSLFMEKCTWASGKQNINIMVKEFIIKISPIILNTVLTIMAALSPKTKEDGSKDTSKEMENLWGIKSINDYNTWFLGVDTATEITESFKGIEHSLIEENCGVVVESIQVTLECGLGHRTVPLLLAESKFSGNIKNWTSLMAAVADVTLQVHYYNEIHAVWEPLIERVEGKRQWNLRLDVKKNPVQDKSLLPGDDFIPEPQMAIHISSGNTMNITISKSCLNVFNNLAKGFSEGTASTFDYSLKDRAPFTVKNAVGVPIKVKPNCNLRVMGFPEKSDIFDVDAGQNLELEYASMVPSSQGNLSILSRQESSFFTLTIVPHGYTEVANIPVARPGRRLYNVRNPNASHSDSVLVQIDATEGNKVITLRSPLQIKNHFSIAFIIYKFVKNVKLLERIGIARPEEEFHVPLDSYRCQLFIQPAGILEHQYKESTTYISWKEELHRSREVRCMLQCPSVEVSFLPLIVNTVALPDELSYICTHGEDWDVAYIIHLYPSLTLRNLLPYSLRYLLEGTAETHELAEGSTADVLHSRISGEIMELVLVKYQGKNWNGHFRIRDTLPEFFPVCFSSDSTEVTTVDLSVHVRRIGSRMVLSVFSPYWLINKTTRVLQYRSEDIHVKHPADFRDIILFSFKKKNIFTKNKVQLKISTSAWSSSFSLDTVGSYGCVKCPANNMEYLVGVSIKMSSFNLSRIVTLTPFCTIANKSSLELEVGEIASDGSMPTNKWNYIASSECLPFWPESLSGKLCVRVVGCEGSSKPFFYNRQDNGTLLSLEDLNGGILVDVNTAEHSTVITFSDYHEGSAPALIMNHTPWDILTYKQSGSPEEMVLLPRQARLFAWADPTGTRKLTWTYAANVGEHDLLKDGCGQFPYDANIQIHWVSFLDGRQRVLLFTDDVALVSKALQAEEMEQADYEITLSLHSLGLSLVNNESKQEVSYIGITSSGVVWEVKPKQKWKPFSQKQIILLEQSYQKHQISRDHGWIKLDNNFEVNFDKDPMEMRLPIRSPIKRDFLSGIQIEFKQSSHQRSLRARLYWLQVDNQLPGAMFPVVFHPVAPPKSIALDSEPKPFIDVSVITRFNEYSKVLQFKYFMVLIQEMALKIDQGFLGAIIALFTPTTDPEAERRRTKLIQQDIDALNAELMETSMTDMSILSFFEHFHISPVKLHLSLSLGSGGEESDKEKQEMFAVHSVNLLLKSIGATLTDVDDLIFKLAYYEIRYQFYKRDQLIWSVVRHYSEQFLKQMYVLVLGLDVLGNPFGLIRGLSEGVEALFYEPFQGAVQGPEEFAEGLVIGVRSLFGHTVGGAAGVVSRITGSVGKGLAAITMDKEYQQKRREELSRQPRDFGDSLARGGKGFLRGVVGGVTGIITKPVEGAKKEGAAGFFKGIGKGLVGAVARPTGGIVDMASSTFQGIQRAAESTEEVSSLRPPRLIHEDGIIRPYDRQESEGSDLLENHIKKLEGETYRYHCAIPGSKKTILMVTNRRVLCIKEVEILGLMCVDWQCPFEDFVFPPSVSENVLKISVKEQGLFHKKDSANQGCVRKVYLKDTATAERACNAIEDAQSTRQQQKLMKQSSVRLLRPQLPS
# Sequence of UniProt P40818 (P40818 whole entry, looked up): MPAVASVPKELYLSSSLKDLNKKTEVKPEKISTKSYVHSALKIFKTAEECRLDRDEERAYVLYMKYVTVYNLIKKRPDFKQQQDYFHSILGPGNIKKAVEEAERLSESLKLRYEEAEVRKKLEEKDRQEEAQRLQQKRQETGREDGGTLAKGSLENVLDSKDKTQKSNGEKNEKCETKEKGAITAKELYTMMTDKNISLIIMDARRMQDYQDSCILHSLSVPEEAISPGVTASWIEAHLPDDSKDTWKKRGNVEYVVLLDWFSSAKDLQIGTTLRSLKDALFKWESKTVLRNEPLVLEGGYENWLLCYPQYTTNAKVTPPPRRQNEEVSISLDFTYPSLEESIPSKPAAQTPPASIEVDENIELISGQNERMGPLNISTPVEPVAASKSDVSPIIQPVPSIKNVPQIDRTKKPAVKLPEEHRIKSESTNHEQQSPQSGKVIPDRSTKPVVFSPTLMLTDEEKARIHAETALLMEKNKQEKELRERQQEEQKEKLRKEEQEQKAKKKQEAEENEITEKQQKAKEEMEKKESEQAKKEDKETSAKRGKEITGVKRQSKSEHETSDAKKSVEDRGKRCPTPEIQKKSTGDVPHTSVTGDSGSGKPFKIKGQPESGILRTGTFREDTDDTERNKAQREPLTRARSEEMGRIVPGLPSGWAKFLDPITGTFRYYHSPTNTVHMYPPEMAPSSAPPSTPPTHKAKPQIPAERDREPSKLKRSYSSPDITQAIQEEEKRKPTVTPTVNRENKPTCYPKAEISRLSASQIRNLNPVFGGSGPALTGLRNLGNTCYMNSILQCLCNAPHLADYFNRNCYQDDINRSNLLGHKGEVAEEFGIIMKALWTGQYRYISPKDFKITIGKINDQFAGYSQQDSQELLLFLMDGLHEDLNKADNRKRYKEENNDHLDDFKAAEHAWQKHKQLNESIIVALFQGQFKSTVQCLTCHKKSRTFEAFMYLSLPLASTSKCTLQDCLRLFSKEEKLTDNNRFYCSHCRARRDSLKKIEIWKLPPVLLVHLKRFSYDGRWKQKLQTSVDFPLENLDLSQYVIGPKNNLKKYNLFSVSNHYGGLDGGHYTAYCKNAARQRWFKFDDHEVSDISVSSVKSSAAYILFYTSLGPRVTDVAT
Target,log2 fold change (alvocidib),log2 fold change (Tubastatin A),log2 fold change [1],log2 fold change (defactinib),log2 fold change [2],log2 fold change (encorafenib),log2 fold change [3],log2 fold change (alisertib),log2 fold change [4],log2 fold change (gefitinib)
ZMAT2 (UniProt Q96NC0),-0.001,0.053,-0.012,-0.001,-0.037,-0.035,-0.014,0.009,0.001,0.013
WDHD1 (UniProt O75717),0.042,-0.073,0.004,-0.002,-0.011,-0.019,0.098,-0.016,-0.003,0.015
UQCC2 (UniProt Q9BRT2),0.079,0.05,-0.027,0,0.006,0.021,-0.025,0.029,0.017,-0.059
UNC13D (UniProt Q70J99),0.015,-0.117,0.014,0.026,-0.035,0.059,0.054,-0.005,0.001,-0.034
XPO1 (UniProt O14980),0.005,-0.096,-0.011,0.016,-0.013,0.034,-0.101,0.013,0.023,-0.007
YME1L1 (UniProt Q96TA2),0.018,0.048,0.011,0.018,-0.061,0.05,-0.301 (active),-0.016,0.028,0.042
VCPIP1 (UniProt Q96JH7),-0.049,-0.026,-0.01,0.022,0.113,0.005,0.141,0.003,-0.006,-0.04
WDCP (UniProt Q9H6R7),0.019,-0.138,0.025,0.005,0.032,0.024,-0.019,0.01,0.062,-0.017
VPS28 (UniProt Q9UK41),-0.018,-0.034,0,-0.018,-0.078,0.046,0.012,-0.022,0,0.034
VPS33A (UniProt Q96AX1),-0.01,-0.077,0.033,0.012,-0.011,0.028,-0.044,0.021,-0.022,0.027
VAV1 (UniProt P15498),0.005,-0.117,-0.028,0.018,0.007,-0.026,0.025,-0.006,-0.044,0.024
VAV3 isoform 4 (UniProt Q9UKW4),-0.305,-0.202,0.032,-0.295,0.053,0,0.049,-0.004,0.054,0.036
VPS37B (UniProt Q9H9H4),0.025,-0.034,-0.047,0.052,0.024,-0.014,-0.053,-0.019,-0.003,-0.071
VPS4A (UniProt Q9UN37),-0.004,-0.16,0.025,0.01,-0.1,-0.004,0.138,0,-0.004,-0.025
YTHDF3 (UniProt Q7Z739),0.03,-0.108,-0.071,-0.05,-0.112,0.097,0.024,0.043,0.009,0.013
VAC14 (UniProt Q08AM6),0,-0.036,0.022,0.007,0.005,0.04,-0.051,0.008,0.006,0.003
WIPI2 isoform 6 (UniProt Q9Y4P8),-0.015,,,,,,,,,
ZMYM1 (UniProt Q5SVZ6),-0.162,-0.098,0.071,-0.035,0.067,0.063,-0.038,-0.008,0.03,0.009
ZBTB33 (UniProt Q86T24),-0.028,-0.005,-0.178,-0.062,0.119,0.018,-0.004,-0.059,-0.307,0.086
USP8 (UniProt P40818),0.023,-0.018,0.014,0.02,0.005,0.004,0.102,-0.011,0.002,0.015
WRN (UniProt Q14191),-0.029,-0.071,-0.007,0.023,-0.025,0.016,-0.013,-0.037,0,0.047
USP48 isoform 8 (UniProt Q86UV5),0.006,-0.119,0.019,-0.012,0.011,-0.003,0.14,-0.016,0.003,-0.018
UQCRC2 (UniProt P22695),-0.005,0.035,-0.013,0.014,0.01,-0.001,-0.013,0.022,0.024,-0.013
VPS13C (UniProt Q709C8),0.008,0.034,0.002,0.014,0.023,0.192,-0.131,0.111,0.157,0.131
VPS39 (UniProt Q96JC1),0.268 (active),-0.06,0.036,0.011,0.007,0.043,-0.218,0.041,0.026,-0.041
WDR41 (UniProt Q9HAD4),-0.061,-0.14,0.021,-0.044,0.017,0.081,-0.121,0.033,-0.047,0.083
YEATS4 (UniProt O95619),0.105,0.004,0.012,0.007,-0.054,-0.004,-0.062,0.315 (active),-0.008,-0.064
WDR36 (UniProt Q8NI36),0.021,-0.102,0.028,-0.018,-0.062,-0.025,0.134,0.008,0.004,-0.03
ZC2HC1A (UniProt Q96GY0),-0.034,-0.044,-0.021,-0.155,-0.04,0.03,-0.235 (active),-0.073,-0.021,0.019
USP34 (UniProt Q70CQ2),0.035,-0.045,0.009,0.006,-0.014,0.033,0.09,0,0.017,0.013
